Results as given in PubChem BioAssay AID602254 (Broad Institute, 2012).
Out of some 1,000 compounds screened, fewer than 10 were called active.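 How the source made its calls: active means fitted half-maximal concentration no higher than twice the top valid tested dose, with signal falling; inconclusive means flat curve with 30 to 70% inhibition, or poor fit; inactive means the rest.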 A selection follows. Potency and affinity values are given separately.

Molecular target: Golgi-associated PDZ and coiled-coil motif-containing protein (Homo sapiens) (UniProt Q9HD26)
Assay: blockers of CAL PDZ–TMR peptide complex – biochemical, fluorescence polarization, untagged CAL PDZ, cherry-pick, set 2, dose response (AID 602254);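 further: 0% = DMSO neutral control and -100% = unlabeled peptide PRC23 positive control; more negative means stronger blocking of peptide binding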
Details: Purified CAL PDZ; series mostly up to 60 µM; activity change, negative = inhibition: at the top concentration

Activity change, negative = inhibition, inactive:
COc1ccc(NC2CCCN(C(=O)c3csc(C(C)C)n3)C2)cc1 (centres undefined) -1.33%, O=C1OC(CO)CN1Cc1ccccc1 (centres undefined) -3.64%, O=S1(=O)c2c(F)cccc2OC(COCc2ccccc2)CN1C1CCCC1 (centres undefined) 9.91%, Cc1ccc(C)c(N(CC(=O)N2CCCC2)S(C)(=O)=O)c1 6.46%, COc1ccc(NC(=O)n2ncc3c(C)cccc32)cc1 2.29%, O=C(O)c1c(-c2ccc(Cl)cc2)cn2ccccc12 -0.658%, O=C(NCc1ccncc1)C(=O)N/N=C/c1ccccn1 -0.098%, O=C(COC(=O)COc1ccc(Br)cc1)NCC1CCCO1 (centres undefined) -4.89%, CCCCN1CC(COCc2ccccc2)Oc2cccc(F)c2S1(=O)=O (centres undefined) 0.998%, COc1ccccc1C(=O)Nc1ccc2c(c1)nc(CN1CCCCC1)n2C 3.14%, COC(=O)Cc1ccc(NC(=S)Nc2cccc(C)n2)cc1 2.44%, O=C(CN1CCC(n2nnc3cc(C(F)(F)F)ccc32)CC1)Nc1ccc2c(c1)OCCO2 -1.87%, CCOC(=O)C(/C=N/c1cc(C)nn1-c1ccccc1)=C(\C)O 3.31%, CCc1ccc(C(=O)NNC(=O)c2c(CC)noc2C)cc1 -3.88%, COc1ccc(/C=N/N2CCN(Cc3ccc(C)cc3)CC2)cc1Br 1.63%, Cc1ccc(C(=O)NN2C(=O)c3ccc(S(=O)(=O)c4ccc(C(=O)O)cc4)cc3C2=O)cc1 -1.61%, CC(C)CNC(=O)NC(=O)COC(=O)COc1ccc(Cl)cc1Cl 1.9%, COc1ccccc1C(=O)Oc1ccccc1C(=O)Nc1ccccc1 -11.9%, O=C(O)Cc1sc(-c2ccc(Cl)cc2)nc1-c1ccccc1 3.43%, Cc1ccc2nc(NC(=O)COC(=O)c3ccncc3)sc2c1 2.09%, Cc1noc(C)c1COc1cccc(C(=O)OC(C)C#N)c1 (centres undefined) -4%, COc1ccc(CN2CCNC(=O)C2CC(=O)NC2CCCCCCC2)cc1OC (centres undefined) 1.79%, CCC(C)(C(=O)NC1CCCCC1)N(C)C(=O)c1ccccn1 (centres undefined) 0.953%, Cc1cc(CN(C)C(=O)C2CCC(=O)N(CCc3cccc(F)c3)C2)on1 (centres undefined) -0.419%, Cc1onc(-c2c(Cl)cccc2Cl)c1C(=O)N1CCN(c2ncccn2)CC1 2.53%, CC(C)c1ccc(S(=O)(=O)N2CCN(C(=O)c3cccc(F)c3)CC2)cc1 4.73%, Cc1ccc(/C=N/N(C)S(=O)(=O)c2ccc(C)cc2)cc1 -0.427%, CCOc1ccc(NC(=O)CCN2CCN(S(=O)(=O)c3ccc(F)cc3)CC2)cc1 -0.08%, Cc1ccccc1C(=O)c1cccn1CC(=O)NCCC1=CCCCC1 0.05%, COc1ccccc1NC(=O)C1CCN(C(=O)NCc2ccccc2)CC1 0.179%, CCSc1ccccc1C(=O)NCCc1ccccc1 -8.58%, COc1ccc(C)cc1NC(=O)Cn1c(=O)oc2ccccc21 -1.95%, O=C(NNC(=O)C1CCC1)c1ccc(Br)cc1 -0.869%, CC1CCN(C(=O)COc2ncnc3ccccc23)CC1 -1.92%, COc1ccc(CCC(=O)Nc2ncc(C)s2)cc1OC -1.11%, CC(=O)Nc1ccc(NCC(=O)c2ccccc2)cc1 5.34%, O=C(Oc1ccccc1)N1CCOCC1 0.207%, CCCN1CCN(S(=O)(=O)c2ccc3c(c2)CCC(=O)N3)CC1 -0.697%, COC(=O)c1c(NC(=O)CN(C)CC(=O)Nc2ccc(C)cc2)sc2c1CCC(C)C2 (centres undefined) 0.538%, CCOC(=O)Cn1c(=O)oc2cc(S(=O)(=O)N(C)Cc3ccccc3)ccc21 -0.806%, CC(C)Oc1cccc(C(=O)C2CCCN(C(=O)CCn3cnnn3)C2)c1 (centres undefined) 0.618%, CC1CCC(NC(=O)c2nn(C)c3c2CSc2ccccc2-3)CC1 (centres undefined) -0.08%, CCOC(=O)c1ccc(S(=O)(=O)NCC(C)(C)N2CCOCC2)cc1 0.845%, c1ccc(CN2CCCC3(CCCN(Cc4nc(COc5ccccc5)no4)C3)C2)cc1 (centres undefined) -0.026%, O=C(COc1ccc(Cl)cc1)Nc1cc(NC(=O)COc2ccc(Cl)cc2)cc(C(=O)O)c1 9.23%, CN(Cc1cnccn1)Cc1nc(Cc2ccccc2F)no1 0.187%, CCCNC(=O)C1CCC(CNS(=O)(=O)c2ccc3c(c2)CC(C)N3C(C)=O)CC1 (centres undefined) 0.309%, Fc1ccc(Cn2cc(C(=S)N3CCOCC3)c3ccccc32)cc1 0.943%, CCC(=O)N1CCc2cc(Br)cc(S(=O)(=O)N3CCCCC3CC)c21 (centres undefined) -1.65%, CC1CCN(Cc2nnnn2CCCC(=O)NCCc2cnn(C)c2)CC1 -1.37%, Cc1ccc(O)c(-c2cc(-c3cccc(Br)c3)n[nH]2)c1 0.711%, C=CCc1ccc(OCCCCN2CC(C)OC(C)C2)c(OC)c1 (centres undefined) 0.21%, Cc1noc(NS(=O)(=O)c2ccc(NC(=O)c3ccc(N(C)C)cc3)cc2)c1C -0.732%, Cc1ccc(NC(=O)CN(C)C(=O)COc2cccc3ccc(C)nc23)cc1 -0.235%, COc1ccc(-c2[nH]ncc2CNC(C)CCn2cccn2)cc1F (centres undefined) -0.462%, Cc1ccc(N2CCN(CCCCN3C(=O)C4CCCN4C3=O)CC2)cc1 (centres undefined) -1.07%, COc1ccc(-c2csc(N3C(=O)CNC3=S)n2)cc1 -9.99%, N#Cc1ccc(NC(=O)NN2CCCCCC2)cc1 2.36%, CCN1CCCc2cc(CN(CCN3CCOCC3)C(=S)Nc3cccc(C)c3)ccc21 1.91%, N/N=C(\c1ccccc1)c1cc(Br)ccc1N 1.57%, COc1ccc(NC(=O)Oc2cc(C)ccc2C(C)C)cc1 -0.959%, OCCCc1cn(Cc2ccccc2)c2ccccc12 -0.804%, O=C(Cn1cccc1C(=O)c1ccccc1)NCc1ccccc1Cl -3.87%, CC(C)(C)c1cc(C(=O)NNc2cccc(Cl)c2)n(Cc2ccccc2)n1 -0.821%, O=C(NCc1ccc(F)cc1)c1c2c(nc3ccccc13)CCN(Cc1ccccc1)C2 -1.25%, CC(C)CC1NC(=O)N(CC(=O)N(C)C2CCCCC2)C1=O (centres undefined) -0.87%, N#Cc1c(N)c(C#N)c(-c2ccc(O)cc2)c2c1CCCC2 -0.315%, Cc1cccc(C)c1NC(=S)NC(C)(C)CO 1.29%, CC(C)(C)OC(=O)n1cc(C(=O)c2ccccc2O)cn1 1.29%, Cc1cc(Nc2ccccc2Cl)nc(-c2ccccc2O)n1 1.86%, CN(C)CCCNC(=S)Nc1ccc(Oc2ccccc2)cc1 -9.71%, COC(=O)c1ccc(NC(=S)Nc2cccc(C)n2)cc1 -2.33%, Cc1cc(C)nc(NCC(O)CNc2ccccc2C)n1 (centres undefined) 2.94%, Cc1ccc(Cl)c(NC(=O)COC(=O)C2CCC2)c1Cl -2.31%, COC(=O)c1cc2ccsc2n1Cc1cccc(F)c1 1.78%, O=S(=O)(NC1CCCC1)c1ccc(-n2cnnn2)cc1 0.658%, COc1ccc(Cl)cc1C(=O)NNC(=O)CNC(=O)c1ccc(C)s1 -0.888%, COc1ccc(CCNS(=O)(=O)c2ccc(-n3cnnn3)c(OC)c2)cc1OC 1.4%, COc1ccccc1C(=O)NC(CCSC)C(=O)NC1CC1 (centres undefined) 4.47%, COc1ccc(OCCSc2nnc(C(C)NC(=O)c3ccccc3F)n2C)cc1 (centres undefined) -3.42%, COc1ccc(NC(=O)Nc2nnc(C(C)(C)C)s2)cc1 -1.28%, CCSc1nnc(NC(=O)CCNC(=O)c2ccccc2Cl)s1 -1.72%, O=C(CNC(=O)CNC(=O)c1ccc(Cl)cc1Cl)NCc1cccc(Cl)c1 -0.331%, O=C(O)CC(CNC(=O)C1CCCN1C(=O)OCc1ccccc1)c1ccccc1 (centres undefined) -2.42%, CC(=O)c1cc(Cl)ccc1OCC(=O)Nc1cccc(S(=O)(=O)N2CCCC2)c1 6.73%, O=C(COc1ccc2c(c1)OCO2)Nc1nccs1 1.01%, COC(=O)c1ccc(CN2C(=O)c3ccccc3S2(=O)=O)cc1 -0.049%, CCc1nnc(NC(=O)c2cc(S(=O)(=O)N3CCCCC3)ccc2C)s1 1.84%, COC(=O)c1cc(S(=O)(=O)N2CCCC(C)C2)c[nH]1 (centres undefined) 1.02%
